Shown are actives, neighbours in structure and some others; about 1.8% of the full set was active somewhere.
aDG glyco act: activators of alpha-DG glycosylation, primary screen, uHTS, Pro5-aDG cells, AlphaScreen; alpha-DG glycosylation AlphaScreen (IIH6); 0% Pro5, 100% B10-LARGE cell signal; activation, % at 10 µM; actives 0.22% (n = 360,000);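 active = activation of at least 8% versus controls, or a plate z-score of at least 8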;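 note: Pro5 are CHO cells carrying HIG-tagged alpha-DG that lacks glycosylation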
AI-2 QS mod: Vibrio harveyi AI-2 quorum sensing modulators, primary screen, JMH597 strain, luminescence/OD600 ratio | Vibrio harveyi JMH597 AI-2 luminescence/OD600 ratio, 9 h; active compounds read low; strain lacks LuxN and CqsS sensors; 0 = neutral-control median | activity change, % at 7.5 µM | actives 0.4% (n = 300,000) | AID 2094, 2009; in the data active = activity change below about -75%, passing the limit was not always enough; inconclusive = no clear call, values can overlap the other calls;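 note: luminescence divided by OD600 gain over 9 h not by final OD600 alone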
SUMO Mot1 rescue: yeast Mot1-301 growth rescue at high temperature, primary screen, SUMOylation pathway inhibitor project, S. cerevisiae, ATP luminescence, 38.5C; S. cerevisiae Mot1-301 growth rescue; percent above DMSO median, 100 means doubled; growth rescue, % at 18.8 µM; actives 1% (n = 320,000); AID 2716, 2010;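 active = every valid replicate shows activation above 250% relative to neutral control wells; inactive = the rest, any valid replicate at or below 250%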;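 note: OY570 slx delta 5 strain wells were the positive control but not used for scaling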
Bfl-1 A1 inh: caspase 3/7 activation in MEF A1-2A-BIM cells, primary screen, A1 inhibitor project, cell-based, luminescence, HTS; Caspase-Glo 3/7 luminescence, 3 h; percent of clofoctol response, vehicle zero; caspase activation, % (no concentration beside the values); actives 0.066% (n = 330,000); AID 2462, 2010;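 active = over half of replicate activation scores above 10%, or exactly half above 10 with the replicate mean above 10; inconclusive = replicate mean below 10 yet half the replicates above 10; inactive = over half of replicates below 10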
ARNT-TACC3 inh: disruptors of ARNT/TACC3 protein interaction, primary screen, biochemical, AlphaScreen, single concentration; Transforming acidic coiled-coil-containing protein 3 (Homo sapiens), Q9Y6A5; AlphaScreen His-ARNT PAS-B/GST-TACC3 binding, luminescence; TACC3 fragment carries E629A point mutation; inhibition, % at 9.99 µM; actives 0.66% (n = 390,000);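 active = mean inhibition of replicates at least 50% and at least half of replicates each reaching 50%; inconclusive = half or more replicates reach 50% but mean below 50%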;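 note: 0% = complete ARNT plus TACC3 wells and 100% = ARNT alone without TACC3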
* marks the source's active call; other numbers are inactive results; ? = inconclusive; . = not tested or not shown; + = active, no number.

SMILES | aDG glyco act | AI-2 QS mod | SUMO Mot1 rescue | Bfl-1 A1 inh | ARNT-TACC3 inh
CC1CCC2C(=O)N(c3ccc(C(=O)Oc4cccc5cccnc45)cc3)C(=O)C2C1 (stereo unspecified) | 1 | 8 | -29 | 0 | 49*
Cc1cc(O)c2c(c1O)C(=O)[C@]13C(=C2O)C(=O)[C@@H]2[C@@H](O)[C@H]1[C@@H]1[C@H](O)[C@H]3C(=O)C3=C(O)c4c(O)cc(C)c(O)c4C(=O)[C@]312 | 1 | . | . | . | 47*
N#C[C@H]1[C@H](c2ccc(-c3ccc(F)cc3)cc2)[C@@H](CO)N1C(=O)Cc1ccccc1 | . | . | . | . | 30
CN(C)c1ccc(/C=C(/NC(=O)c2ccccc2)C(=O)N/N=C/c2ccc([N+](=O)[O-])c(O)c2)cc1 | 0 | 16 | -20 | -1 | 6
OCC[C@@H]1C[C@H](O)[C@@H](O)[C@@]2(CCc3ccccc3O2)O1 | 0 | 24 | 16 | 1 | 0
COC(=O)C(NC(=O)CCc1nnc2ccc(N3CCC(C)CC3)nn12)C(C)C (stereo unspecified) | 0 | 16 | 147 | 1 | -3
COc1cc(/C=N/Nc2nc(=O)[nH]nc2C)cc([N+](=O)[O-])c1O | 0 | 28 | 0 | 0 | 76*
Nc1ccc2c(c1)C(=O)N(CC1CCCO1)C2=O (stereo unspecified) | 0 | 8 | 39 | 1 | -5
O=C(Nc1nc(-c2ccccn2)cs1)c1cc2ccccc2o1 | 0 | ? | 6 | 1 | 66*
S=C(NCc1ccccc1)Nc1cccc(Cl)c1 | 0 | -78* | -7 | -1 | -191
Oc1cccc(/C=N/N(Cc2ccccc2)c2ccccc2)c1 | 0 | . | 132 | 0 | 15
O=C(N/N=C/c1ccccn1)c1cc(-c2ccncc2)nc2ccccc12 | 0 | 27 | -5 | 0 | 68*
CC(=NNC(=S)N1CCN(C2CCCCCC2)CC1)c1ccccn1 | 1 | . | . | . | 77*
Cc1cc(=O)[nH]c(SCC(=O)NC2CCCCCC2)n1 | 0 | . | -11 | -2 | -2
O=C(Cc1ccc(Cl)cc1)NNC(=S)NC(=O)c1cccnc1 | 0 | -88* | -12 | -1 | 5
CC(C)(C)c1ccc(C(=O)NCCCn2ccnc2)cc1 | 0 | . | -2 | 1 | +
Oc1ccc(/C=N/Nc2nn3cnnc3c3ccccc23)cc1 | 0 | -3 | -11 | -3 | 6
COc1ccc(S(=O)(=O)N2CCOCC2)cc1NC(=O)COC(=O)c1ccc([N+](=O)[O-])s1 | 0 | . | -15 | 2 | 30*
C/C(=N\NC(=O)C1CCCN(S(=O)(=O)c2ccccc2)C1)c1ccccn1 (stereo unspecified) | 2 | 18 | -18 | 0 | 53*
O=C(COC(=O)c1cc(S(=O)(=O)N2CCCC2)ccc1O)Nc1ccc(S(=O)(=O)N2CCOCC2)cc1 | 0 | 18 | -14 | 0 | 16
Cc1cc(NC(=O)NCc2ccccc2)c(=O)n(Cc2ccc(F)cc2)c1 | 0 | 18 | -21 | 1 | 48*
CC(=O)c1ccc(N(C(=O)CNC(=O)c2cccs2)C(C(=O)NCC2CCCO2)c2ccccc2)cc1 (stereo unspecified) | 0 | 7 | 42 | 0 | 8
CCCC(=O)Nc1ccc2c(c1)C(=O)N(C)C[C@H](OC)[C@H](C)CN(C(=O)c1ccncc1)[C@@H](C)CO2 | . | . | . | . | 1
CCOC(=O)C(C)Sc1nc(-c2ccccn2)ncc1OC (stereo unspecified) | 2 | 36 | 7 | 0 | 60*
O=C(Nc1ccccc1)c1ccc2nc(-c3ccco3)c(-c3ccco3)nc2c1 | 0 | 10 | -16 | 0 | 47*
SMILES | aDG glyco act | AI-2 QS mod | SUMO Mot1 rescue | Bfl-1 A1 inh | ARNT-TACC3 inh
CC(C)c1ccc(OCC(=O)NNC(=O)c2cnccn2)cc1 | 0 | -83* | -38 | 1 | 12
COc1cccc(-c2nnc(N(C)C(=O)C3CCOC3)s2)c1 (stereo unspecified) | 0 | 19 | 344* | -3 | 19
O=C(NCCCN1CCN(c2ccccc2F)CC1)Nc1ccc(F)cc1 | 0 | 5 | -2 | 1 | 6
COc1ccc(CC2(CO)CCN(Cc3cc4ccccc4o3)CC2)cc1 | 1 | 23 | 336 | 0 | 1
CCCCc1ccc(NC(=O)CSc2nc(=O)n(CCCN3CCOCC3)c3c2CCC3)cc1 | 0 | -3 | 536* | 0 | 2
CCOC(=O)C1CCN(C(=O)c2c(C)oc3c2C(=O)c2ccccc2C3=O)CC1 | 4.3* | 14 | -11 | 0 | -4
O=C(NC(=S)NNC(=O)c1cccs1)c1ccc(Br)o1 | 0 | -88* | -22 | -1 | 7
Cc1ccc(NC(=O)C2C3CCC(O3)C2C(=O)O)cc1Cl (stereo unspecified) | 0 | 16 | 355* | 1 | -13
CC/C(C)=N/Nc1cccc([N+](=O)[O-])c1 | 0 | 28 | 275* | 0 | 1
Cc1ccccc1-c1nc(CN2CCCC(C(=O)NCCCN3CCOCC3)C2)c(C)o1 (stereo unspecified) | 0 | 1 | 128 | 0 | -2
COc1ccccc1NC(=S)NN=C(C)c1ccccn1 | 0 | . | . | . | 65*
COc1cccc(/C=N/Nc2nc3ccccc3n3cnnc23)c1O | 0 | 34 | 10 | -1 | 85*
CN(C)c1ccc(/C=N/NS(=O)(=O)c2ccc(Br)cc2)cc1 | 0 | -92* | . | 1 | 27
Cc1ccc(C(=O)Nc2nnc(-c3ccco3)o2)cc1C | 0 | 9 | 7 | -2 | 21
CC(CNS(=O)(=O)c1ccc2c(c1)NC(=O)CCS2)c1ccccc1 (stereo unspecified) | 0 | 18 | 106 | -1 | -12
CCCNC(=O)N1[C@H](CO)[C@@H]2c3ccccc3N(C(=O)C3CCC3)C[C@@H]21 | . | . | . | . | -3
N/C(=N\NS(=O)(=O)c1ccccc1C(F)(F)F)c1ccccn1 | 0 | 24 | 1 | 0 | 41
CCS(=O)(=O)c1ccc(O)c(NC(=O)/C=C/c2ccc(Cl)cc2)c1 | 0 | -83* | 259 | 0 | 0
COC(=O)/C=C/C(=O)N1CCN(c2ccccc2C)CC1 | 1 | 9 | 439* | 1 | -2
COc1ccc2c(c1)cc(C(=O)N[C@H](C(=O)N1CCC[C@H]1C(=O)O)C(C)C)n2C | 0 | 19 | 419* | -1 | 10
Cc1noc(C)c1NC(=O)N(C)C[C@@H]1Oc2c(NC(=O)c3ccc(-c4nccs4)cc3)cccc2C(=O)N([C@H](C)CO)C[C@H]1C | . | . | . | . | 31*
Clc1ccc(Cn2nnc(-c3ccccc3)n2)cc1 | 0 | -81* | -11 | 0 | .
CCc1nn(C)c(-c2n[nH]c(=S)n2N)c1Cl | 2 | 14 | 10 | 1 | 18
COc1cc(C(=O)NC(C)c2ccc(-n3ccnc3)cc2)cc(OC)c1C (stereo unspecified) | 0 | 8 | -24 | 0 | 1
CCOC(=O)c1cc(CC)sc1NC(=O)c1ccc([N+](=O)[O-])c(N2CCOCC2)c1 | 0 | 13 | 371* | -1 | -8
C=C1CCN(C(CC(C)C)C(=O)OC)S(=O)(=O)c2ccccc21 (stereo unspecified) | 0 | 1 | -10 | -2 | .
NC(=O)c1ccc(NCC2CCCO2)c([N+](=O)[O-])c1 (stereo unspecified) | 0 | 22 | -14 | -1 | 32
Cc1cc(=O)oc2cc(OCC(=O)N3CCCc4ccccc43)ccc12 | 0 | 9 | 4 | 0 | -5

Bioassay records (PubChem BioAssay)
